# This is one part of a sample in which the strongest signals are shown more often than they occur.
# How the values were obtained:
# Experiment in all cases: glycan array binding signal (z-score within array); higher = stronger binding
# Settings in all cases: glycan notation: IUPAC condensed, linker removed; mutation: N288D, K313I
# [1] = biological target: GlcNAc(b1-2)Man(a1-3)[GlcNAc(b1-4)][GlcNAc(b1-2)Man(a1-6)]Man(b1-4)GlcNAc(b1-4)[Fuc(a1-6)]GlcNAc
# How it was run: (§1)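 Negative Z-scores can be read as non-binding. The Z-score is calculated within each array and then averaged across arrays of one protein sequence at different concentrations or buffers and across linkers. Arrays, 3228 in all, were curated from the Consortium for Functional Glycomics database and kept only where the protein sequence was available.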
# [2] = biological target: GlcNAc(b1-2)[GlcNAc(b1-4)]Man(a1-3)[GlcNAc(b1-2)Man(a1-6)]Man(b1-4)GlcNAc(b1-4)GlcNAc
# How it was run: as §1
# [3] = biological target: GlcNAc(b1-2)[GlcNAc(b1-4)]Man(a1-3)[GlcNAc(b1-4)][GlcNAc(b1-2)[GlcNAc(b1-6)]Man(a1-6)]Man(b1-4)GlcNAc(b1-4)[Fuc(a1-6)]GlcNAc
# How it was run: as §1
# [4] = biological target: GlcNAc(b1-2)[GlcNAc(b1-6)]Man(a1-6)[GlcNAc(b1-2)Man(a1-3)]Man(b1-4)GlcNAc(b1-4)GlcNAc
# How it was run: as §1
# [5] = biological target: GlcNAc(b1-2)[GlcNAc(b1-6)]Man(a1-6)[GlcNAc(b1-4)][GlcNAc(b1-2)Man(a1-3)]Man(b1-4)GlcNAc(b1-4)GlcNAc
# How it was run: as §1
# [6] = biological target: GlcNAc(b1-3)Gal(b1-4)GlcNAc
# How it was run: as §1
# [7] = biological target: GlcNAc(b1-3)Gal(b1-4)GlcNAc(b1-2)[GlcNAc(b1-3)Gal(b1-4)GlcNAc(b1-6)]Man(a1-6)[GlcNAc(b1-3)Gal(b1-4)GlcNAc(b1-2)Man(a1-3)]Man(b1-4)GlcNAc(b1-4)GlcNAc
# How it was run: as §1
# [8] = biological target: GlcNAc(b1-3)Gal(b1-4)GlcNAc(b1-3)Gal(b1-4)GlcNAc(b1-2)[GlcNAc(b1-3)Gal(b1-4)GlcNAc(b1-3)Gal(b1-4)GlcNAc(b1-6)]Man(a1-6)[GlcNAc(b1-3)Gal(b1-4)GlcNAc(b1-3)Gal(b1-4)GlcNAc(b1-2)Man(a1-3)]Man(b1-4)GlcNAc(b1-4)[Fuc(a1-6)]GlcNAc
# How it was run: as §1
# [9] = biological target: GlcNAc(b1-3)Gal(b1-4)GlcNAc(b1-3)Gal(b1-4)GlcNAc(b1-3)Gal(b1-4)GlcNAc(b1-2)[GlcNAc(b1-3)Gal(b1-4)GlcNAc(b1-3)Gal(b1-4)GlcNAc(b1-3)Gal(b1-4)GlcNAc(b1-6)]Man(a1-6)[GlcNAc(b1-3)Gal(b1-4)GlcNAc(b1-3)Gal(b1-4)GlcNAc(b1-3)Gal(b1-4)GlcNAc(b1-2)Man(a1-3)]Man(b1-4)GlcNAc(b1-4)[Fuc(a1-6)]GlcNAc
# How it was run: as §1
# [10] = biological target: GlcNAc(b1-3)Gal(b1-4)GlcNAc(b1-3)Gal(b1-4)GlcNAc(b1-3)Gal(b1-4)GlcNAc(b1-3)Gal(b1-4)GlcNAc(b1-2)Man(a1-3)[GlcNAc(b1-3)Gal(b1-4)GlcNAc(b1-3)Gal(b1-4)GlcNAc(b1-3)Gal(b1-4)GlcNAc(b1-3)Gal(b1-4)GlcNAc(b1-2)Man(a1-6)]Man(b1-4)GlcNAc(b1-4)[Fuc(a1-6)]GlcNAc
# How it was run: as §1
# [11] = biological target: GlcNAc(b1-3)Gal(b1-4)GlcNAc(b1-6)[GlcNAc(b1-3)]Gal(b1-4)GlcNAc
# How it was run: as §1
# [12] = biological target: GlcNAc(b1-3)GalNAc
# How it was run: as §1
# [13] = biological target: GlcNAc(b1-3)[GlcNAc(b1-6)]Gal(b1-4)GlcNAc
# How it was run: as §1
# [14] = biological target: Kdn(a2-3)Gal(b1-3)GlcNAc
# How it was run: as §1
# [15] = biological target: Neu5Ac(a2-3)Gal(b1-3)GlcNAc(b1-6)GalNAc
# How it was run: as §1
# [16] = biological target: Neu5Ac(a2-3)Gal(b1-3)[Fuc(a1-4)]GlcNAc(b1-3)Gal(b1-3)[Fuc(a1-4)]GlcNAc
# How it was run: as §1
# [17] = biological target: Neu5Ac(a2-3)Gal(b1-3)[Neu5Ac(a2-6)]GlcNAc(b1-3)[Fuc(a1-3)[Gal(b1-4)]GlcNAc(b1-6)]Gal(b1-4)Glc
# How it was run: as §1
# [18] = biological target: Neu5Ac(a2-3)Gal(b1-4)GlcNAc(b1-6)GalNAc
# How it was run: as §1
# [19] = biological target: Neu5Ac(a2-3)Gal(b1-4)GlcNAc6S
# How it was run: as §1
# [20] = biological target: Neu5Ac(a2-3)Gal(b1-4)[Fuc(a1-3)]GlcNAc(b1-2)Man
# How it was run: as §1
# [21] = biological target: Neu5Ac(a2-3)Gal(b1-4)[Fuc(a1-3)]GlcNAc(b1-3)Gal
# How it was run: as §1
# [22] = biological target: Neu5Ac(a2-3)Gal(b1-4)[Fuc(a1-3)]GlcNAc(b1-3)GalNAc
# How it was run: as §1
# [23] = biological target: Neu5Ac(a2-6)Gal(b1-4)GlcNAc(b1-2)Man(a1-6)[GlcNAc(b1-2)Man(a1-3)]Man(b1-4)GlcNAc(b1-4)GlcNAc
# How it was run: as §1
# [24] = biological target: Neu5Ac(a2-6)Gal(b1-4)GlcNAc(b1-2)Man(a1-6)[Man(a1-3)]Man(b1-4)GlcNAc(b1-4)GlcNAc
# How it was run: as §1
# [25] = biological target: Neu5Ac(a2-6)Gal(b1-4)GlcNAc(b1-3)Gal(b1-4)GlcNAc(b1-6)[Gal(b1-3)]GalNAc
# How it was run: as §1
# [26] = biological target: Neu5Ac(a2-6)Gal(b1-4)GlcNAc(b1-6)GalNAc
# How it was run: as §1
# [27] = biological target: Neu5Ac(a2-8)Neu5Ac(a2-8)Neu5Ac(a2-8)Neu5Ac(a2-3)[GalNAc(b1-4)]Gal(b1-4)Glc
# How it was run: as §1
# [28] = biological target: Neu5Ac(b2-6)GalNAc
# How it was run: as §1
# [29] = biological target: Neu5Ac9Ac(a2-3)Gal(b1-4)GlcNAc
# How it was run: as §1
binder,measurement,setting,value
"Langerin (Homo sapiens), Q9UJ71 (protein) STLNAQIPELKSDLEKASALNTKIRALQGSLENMSKLLKRQNDILQVVSQGWKYFKGNFYYFSLIPKTWYSAEQFCVSRNSHLTSVTSESEQEFLYKTAGGLIYWIGLTKAGMEGDWSWVDDTPFNKVQSARFWIPGEPNDAGNNEHCGNIKAPSLQAWNDAPCDITFLFICKRPYVPSEP",glycan array binding signal (z-score),[1],1.18
same,glycan array binding signal (z-score),[2],0.028
same,glycan array binding signal (z-score),[3],1.91
same,glycan array binding signal (z-score),[4],-0.239
same,glycan array binding signal (z-score),[5],0.046
same,glycan array binding signal (z-score),[6],1.72
same,glycan array binding signal (z-score),[7],2.14
same,glycan array binding signal (z-score),[8],16.7
same,glycan array binding signal (z-score),[9],0.284
same,glycan array binding signal (z-score),[10],2.34
same,glycan array binding signal (z-score),[11],5.4
same,glycan array binding signal (z-score),[12],-0.205
same,glycan array binding signal (z-score),[13],4.87
same,glycan array binding signal (z-score),[14],-0.115
same,glycan array binding signal (z-score),[15],-0.092
same,glycan array binding signal (z-score),[16],-0.088
same,glycan array binding signal (z-score),[17],-0.298
same,glycan array binding signal (z-score),[18],-0.165
same,glycan array binding signal (z-score),[19],-0.294
same,glycan array binding signal (z-score),[20],-0.159
same,glycan array binding signal (z-score),[21],-0.338
same,glycan array binding signal (z-score),[22],0.034
same,glycan array binding signal (z-score),[23],-0.278
same,glycan array binding signal (z-score),[24],-0.187
same,glycan array binding signal (z-score),[25],-0.179
same,glycan array binding signal (z-score),[26],0.078
same,glycan array binding signal (z-score),[27],-0.254
same,glycan array binding signal (z-score),[28],-0.196
same,glycan array binding signal (z-score),[29],-0.434
